Measurements as given in ChEMBL document CHEMBL3988442, “University of Dundee, Small-Polar-MMV Screening Library” (2021).
Screen size: about 48,000 compounds; about 13,000 (27%) showed an effect of 50% or more. This is one part of the list.

Each compound was assayed on Wolbachia pipientis (assay: Anti-Wolbachia Cell-Based Screen). Settings: 5 µM.
Assay type: functional
Parameters: scale not given: in the data most compounds retested in dose-response had high values

Point of comparison: `COc1cc(CNC(C)Cn2cccn2)cc(OC)c1OC.Cl` (stereo not given), “Percent Effect” value -0.312%. Against it:
- CC(C)CN1C(=O)CO[C@@H]2CNC[C@H]21 — lower, -9.19%
- CNC(=O)[C@@H]1C[C@H]2CN(C(=O)c3ccccn3)C[C@H]2N1C(C)C — lower, -10.28%
- CCCN1CCN(C(=O)c2ccnc(N)c2)[C@H]2CS(=O)(=O)C[C@H]21 — lower, -9.553%
- Cc1cccc(CN2CCN(C(=O)N(C)C)[C@@H]3CS(=O)(=O)C[C@@H]32)n1 — lower, -5.175%
- CCC(=O)N1CCN(Cc2cnc(C)nc2)[C@H]2CS(=O)(=O)C[C@H]21 — higher, 99.52%
- O=C(C1CCC1)N1CCN(Cc2cccnc2)[C@H]2CS(=O)(=O)C[C@H]21 — lower, -3.397%
- Cc1ncc(CN2CCN(C(=O)N(C)C)[C@@H]3CS(=O)(=O)C[C@@H]32)cn1 — higher, 93.36%
- CCCN1CCN(C(=O)c2cncnc2C)[C@H]2CS(=O)(=O)C[C@H]21 — higher, 18.46%
- CCCN1CCN(C(=O)c2cnc(C)nc2)[C@H]2CS(=O)(=O)C[C@H]21 — lower, -7.853%
- COC(=O)NCCC(=O)NC(C)Cc1ccccc1Br (stereo not given) — lower, -17.72%
- Cc1noc(C)c1CN1CC[C@@H]2O[C@H](COCC3CC3)CC[C@@H]21.O=C(O)C(F)(F)F — higher, 3.642%
- O=C([C@@H]1CC[C@@H]2[C@@H](CCN2Cc2ccncc2)O1)N1CCCCO1 — lower, -7.886%
- COC[C@H]1CC[C@@H]2[C@@H](CCN2Cc2ccco2)O1.O=C(O)C(F)(F)F — higher, 137.5%
- CO[C@H]1CCN(Cc2ccccn2)[C@@H]2CN(Cc3ccco3)C[C@H]12.O=C(O)C(F)(F)F.O=C(O)C(F)(F)F.O=C(O)C(F)(F)F — lower, -3.065%
- c1ccc(COC[C@H]2CC[C@H]3[C@H](CCN3Cc3ccco3)O2)nc1 — higher, 102.6%
- O=C(O)C(F)(F)F.O=C(O)C(F)(F)F.c1ccc(COC[C@H]2CC[C@H]3[C@H](CCN3Cc3cccs3)O2)nc1 — higher, 0.5679%
- c1coc(CN2CC[C@@H]3O[C@@H](COCc4ccncc4)CC[C@@H]32)c1 — higher, 67.65%
- O=C(O)C(F)(F)F.O=C(O)C(F)(F)F.c1cncc(COC[C@H]2CC[C@H]3[C@H](CCN3Cc3nccs3)O2)c1 — higher, 8.415%
- CN(C)C(=O)COC[C@H]1CC[C@@H]2[C@@H](CCN2Cc2ccccn2)O1.O=C(O)C(F)(F)F.O=C(O)C(F)(F)F — lower, -0.6188%
- c1ccc(CCN2CCOC3(CCc4ccccc43)C2)nc1 (stereo not given) — lower, -3.634%
- CC[C@H]1CN2CC[C@H]1C[C@@H]2CNC(=O)Nc1cc(OC)cc(OC)c1 — lower, -7.573%
- CN1CCN2C(=O)N(C3CCOCC3)C[C@H]2C1 — lower, -7.245%
- Cc1nc(CN2C[C@@H]3CN(C(=O)c4ccncc4)C[C@@H]3C2)cs1 — higher, 103.2%
- Cc1nc(CN2CCO[C@H]3CN(C(=O)c4ccncc4)C[C@H]32)cs1 — higher, 6.304%
- Cc1ccc(C(=O)N2C[C@H]3CNC[C@H]3C2)cn1 — higher, 11.13%
- Cc1ccc(C(=O)N2C[C@H]3CN(Cc4csc(C)n4)C[C@H]3C2)cn1 — higher, 93.97%
- Cc1nc(CN2CCC23CCN(C(=O)c2ccncc2)CC3)cs1 — lower, -6.735%
- CNC(=O)CN1CC[C@H]2CN(C(=O)c3ccc(C)nc3)C[C@H]2C1.O=C(O)C(F)(F)F — lower, -24.07%
- O=C(Nc1ccccc1)C1=NOC2(CCCNC2)C1 (stereo not given) — lower, -15.15%
- Cl.N#CC1(C(=O)NCC2CCC3(CCNCC3)O2)CC1 (stereo not given) — lower, -12.24%
- COc1cc2nc(NCc3ccc(C)nc3)nc(N)c2cc1OC — higher, 15.36%
- CN1C[C@@H]2COC[C@]2(C(=O)NCc2cccs2)C1 — lower, -12.7%
- Cc1cc(C)c(CNc2nc3ccccc3cc2CO)c(=O)[nH]1 — higher, 34.93%
- CCc1nc(CNC(C)Cn2cccn2)cs1 (stereo not given) — higher, 2.575%
- COc1c(Br)cc(Br)cc1CNC(C)Cn1cccn1 (stereo not given) — higher, 3.191%
- COc1ccc(CNC(C)Cn2cccn2)cc1OC (stereo not given) — higher, 104.4%
- COc1cc(CNCC(O)c2ccc(C)cc2)cc2c1OCCO2.Cl (stereo not given) — higher, 4.109%
- CC(Cn1cccn1)NCC(=O)NC1CCOCC1 (stereo not given) — higher, 1.6%
- COc1ccc(CNC(C)Cn2cccn2)c(OC)c1OC.Cl (stereo not given) — higher, 98.57%
- COc1cc(CNC(C)Cn2cccn2)cc2c1OCCO2.Cl (stereo not given) — higher, 99.62%
- CC(Cn1cccn1)NCCS(=O)(=O)c1ccccc1 (stereo not given) — lower, -1.056%
- CC(Cn1cccn1)NCc1csc2c1CCCC2 (stereo not given) — higher, 12.25%
- COc1cc(CNC(C)Cn2cccn2)cc(OC)c1 (stereo not given) — higher, 102.9%
- CC(Cn1cccn1)NCc1csc(-c2cccs2)n1 (stereo not given) — higher, 1.256%
- COc1cccc(CNC(C)Cn2cccn2)c1OC.Cl (stereo not given) — higher, 8.103%
- CC(c1ccc(F)cc1)N1CCN(Cc2ccc(C#N)cc2)CC1 (stereo not given) — higher, 26.99%
- CC(C)OCCNC1(c2ccc(Cl)cc2)CCOCC1 — higher, 3.7%
- CC(=O)N1C[C@H]2CNC[C@@]2(C(=O)NCCNc2ccncc2C)C1 — lower, -5.626%
- Cc1cccc(-c2ncc(CNC(C)Cc3ccncc3)cn2)c1 (stereo not given) — lower, -2.738%
- Cc1nnc([C@@H]2CC[C@@H]3[C@@H](CCN3Cc3ccccn3)O2)o1.O=C(O)C(F)(F)F.O=C(O)C(F)(F)F — lower, -6.583%
- CC(Cn1ccnc1)NCc1ccc2nonc2c1 (stereo not given) — lower, -7.482%
- COc1cc(CNC(C)Cn2cccn2)cc(Cl)c1OC.Cl (stereo not given) — higher, 86.44%
- COc1ccc(CNC(C)Cn2cccn2)cc1F (stereo not given) — higher, 80.61%
- CC(Cn1cccn1)NCc1nc(-c2cccs2)no1 (stereo not given) — lower, -0.9937%
- CC(Cn1cncn1)NCc1ccc2nonc2c1 (stereo not given) — lower, -26.41%
- Cc1nc(C)c(CC(=O)N2C[C@@H]3CC[C@H](C2)N(CC2CC2)C3)s1 — higher, 5.812%
- O=S1(=O)N(c2ccccc2)C[C@H](O)[C@]12CCNC2 — higher, 107%
- O=C(O)C(F)(F)F.O=S1(=O)NCC2(CCNCC2)COc2ccccc21 — lower, -6.327%
- O=S1(=O)N(c2ccccc2)C[C@@H](O)[C@]12CCNC2 — higher, 103.1%
- OCC1N(Cc2ccco2)[C@H]2CC[C@]1(O)CC2 (stereo not given in full) — higher, 109.9%
- CN1CCN(Cc2ccco2)Cc2cccnc21 — higher, 10.4%
- Cc1cc(CN2C[C@@H]3COC[C@]3(CNC(=O)N(C)C)C2)no1.O=C(O)C(F)(F)F — lower, -12.05%
- Cc1cc(CN2C[C@@H]3COC[C@]3(COCC(=O)N(C)C)C2)no1 — higher, 104.2%
- Cc1cc(CN2C[C@@H]3COC[C@]3(COCc3csc(C)n3)C2)no1.O=C(O)C(F)(F)F — lower, -7.222%
- CN(C)C[C@]12COC[C@H]1CN(Cc1ccc3ccccc3n1)C2.O=C(O)C(F)(F)F.O=C(O)C(F)(F)F.O=C(O)C(F)(F)F — lower, -5.05%
- COC[C@]12COC[C@H]1CN(Cc1ccc3ccccc3n1)C2.O=C(O)C(F)(F)F.O=C(O)C(F)(F)F — lower, -16.09%
- Cc1cccc(CN2C[C@@H]3COC[C@]3(COCC(=O)N(C)C)C2)n1.O=C(O)C(F)(F)F.O=C(O)C(F)(F)F — higher, 109.1%
- Cc1cccc(CN2CCO[C@H]3[C@H](Oc4ccccn4)CC[C@@H]32)n1.O=C(O)C(F)(F)F.O=C(O)C(F)(F)F.O=C(O)C(F)(F)F — lower, -5.124%
- Cc1ccc(CN2C[C@@H](OCc3ccccn3)[C@H]3COC[C@H]32)o1.O=C(O)C(F)(F)F.O=C(O)C(F)(F)F — higher, 91.93%
- Cc1cccc(CN2C[C@@H]3COC[C@H](NS(C)(=O)=O)[C@@H]3C2)n1.O=C(O)C(F)(F)F.O=C(O)C(F)(F)F — higher, 86.62%
- Cc1noc(C)c1CN1C[C@H](OCC2CC2)[C@H]2COC[C@H]21.O=C(O)C(F)(F)F — lower, -11.17%
- Cc1cccc(CN2C[C@@H](NC(=O)C3CCC3)[C@H]3COC[C@H]32)n1 — higher, 5.905%
- Cc1ccc(CN2C[C@H]3OC(=O)N(Cc4ccccn4)[C@H]3C2)o1 — higher, 4.449%
- Cc1cccc(CN2C[C@@H]3CCCO[C@@H]3[C@H](NS(C)(=O)=O)C2)n1 — higher, 6.966%
- CCc1ccc(CN2C[C@H](OC)[C@H]3COC[C@H]32)o1.O=C(O)C(F)(F)F — higher, 106.4%
- Cc1cccc(CN2C[C@H](OCc3ccccn3)[C@H]3COC[C@H]32)n1.O=C(O)C(F)(F)F.O=C(O)C(F)(F)F — higher, 114.7%
- Cc1noc(C)c1CN1C[C@H](OCC(=O)N(C)C)[C@H]2COC[C@H]21.O=C(O)C(F)(F)F — lower, -5.936%
- Cc1ncsc1CN1C[C@@H](OCc2ccccn2)[C@H]2OCCC[C@H]21.O=C(O)C(F)(F)F.O=C(O)C(F)(F)F.O=C(O)C(F)(F)F — lower, -3.232%
- Cc1cccc(CN2C[C@H](NS(C)(=O)=O)[C@@H]3OCCC[C@@H]32)n1.O=C(O)C(F)(F)F.O=C(O)C(F)(F)F — lower, -8.995%
- O=C1NCCC12CN(CC1CC1)CC21CCNCC1 (stereo not given) — lower, -8.947%
- CCC/C=C/c1ccc(CN2CCN(C)CC2)cn1 — lower, -3.388%
- O=C(NCC(=O)N1CCC2(CC1)OCCO2)c1ccoc1 — higher, 92.23%
- CC(C)C(NC(=O)c1ccco1)C(=O)N1CCC2(CC1)OCCO2 (stereo not given) — lower, -15.39%
- CC(C)C(NC(=O)c1ccccc1)C(=O)N1CCC2(CC1)OCCO2 (stereo not given) — lower, -14.78%
